Screens: PubChem, National Center for Advancing Translational Sciences (NCATS)
Compounds with a hit are over-represented: about 11% of the library has one in this group of screens.
FBPA coupling cs: coupling enzyme interference in Giardia aldolase counter-screen. coupling enzyme system counterscreen, AmpLite Red fluorescence. activity change, negative = inhibition, % at 58.2 µM, hits read low. 0.67% of 290,000 active; in the data active = activity change below about -30%
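Counterscreen of the coupled detection system alone, without aldolase: glyceraldehyde-3-phosphate coupling enzymes plus AmpLite Red readout. Compounds at 57.5 uM final, 10 min RT preincubation, 20 min RT reaction, fluorescence 525/598 nm.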
Tau fibril FP: tau fibrillization inhibition (FP) | 0.39% of 280,000 active | P10636 | AID 1468 | K18 P301L tau heparin fibrillization, Alexa594 FP, 6 h | Potency, µM (top dose mostly 57.7 µM), for inactives: at the highest dose activity, negative = inhibition, hits mostly inhibitors; note: potency is the fitted concentration of half-maximal effect; nearly all actives have a fitted effect of over 55% in size
Target sequence (P10636 561-689 P618L limits assumed): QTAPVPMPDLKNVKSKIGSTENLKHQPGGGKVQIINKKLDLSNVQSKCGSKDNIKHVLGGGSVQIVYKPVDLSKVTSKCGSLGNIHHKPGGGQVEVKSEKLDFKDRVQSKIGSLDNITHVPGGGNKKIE
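Steps: dispense K18 P301L tau (15 uM plus 0.24 uM Alexa 594 tracer, final) in pH 7 sodium acetate; add compound; add heparin (20 uM final); incubate 6 hr, 37 C; add ThT (30 uM final); after 1 hr ambient, read FP.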
Tau fluor counter: counter-screen for tau fibril formation inhibitors. tau K18 P301L Alexa594 fluorescence, heparin fibrillization. Potency, µM (highest dose often 57.7 µM), without a hit: at the highest dose activity change, negative = decrease. 0.93% of 280,000 active. AID 1463; note: potency is the fitted concentration of half-maximal effect; nearly all actives have a fitted effect of over 55% in size
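Human tau K18 P301L (15 uM unlabeled, 0.24 uM Alexa 594-labeled) in 100 mM sodium acetate pH 7 with 20 uM heparin, 6 hr at 37 C. ThT 30 uM added, 1 hr ambient; Alexa 594 FP and total fluorescence read at 555/632 nm.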
Sfp PPTase inh: blocks B. subtilis Sfp PPTase activity. Biochemical Sfp PPTase activity, qHTS. Potency, µM, for the others: largest response in the series, negative = inhibition, hits mostly inhibitors. 3.5% of 310,000 active;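 note: the enzyme is Sfp with the accession as filed and its product quenches rhodamine fluorescence; potency is the fitted concentration of half-maximal effect; 0% = enzyme reaction without inhibitor and -100% = no enzyme wells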
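Reaction rates are the 30-min fluorescence difference (ex 525, em 598 nm) in wells containing 15 nM Sfp, 5 uM rhodamine-CoA and 12.5 uM BHQ-2-YbbR at pH 7.6 with 10 mM MgCl2.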
Tau ThT inhib: inhibitors of human tau fibril formation, thioflavin T binding. P10636. recombinant tau K18 P301L (four-repeat tau fragment), heparin-induced fibrillization, ThT fluorescence. Potency, µM (series often up to 57.4 µM), for the others: at the highest dose activity, negative = inhibition, usual class: inhibitors. 2.1% of 270,000 active. AID 1460; note: potency is the fitted concentration of half-maximal effect; nearly all actives have a fitted effect of over 55% in size
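Heparin-induced (20 uM) aggregation of recombinant human K18 P301L tau, 15 uM unlabeled with 0.24 uM labeled, pH 7 acetate buffer, 6 hr at 37 C with compound. Fibrils quantified by 30 uM ThT fluorescence after 1 hr ambient incubation.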
G9a inh: blocks human histone lysine methyltransferase G9a. Q96KQ7. G9a H3K9 monomethylation, AlphaScreen, 2 h. Potency, µM (series often up to 102 µM), inactives show at the top dose activity, negative = inhibition, actives largely listed as inhibitors. 8.8% of 350,000 active. AID 504332; note: potency is the fitted concentration of half-maximal effect; nearly all actives have a fitted effect of over 75% in size
Target sequence (Q96KQ7 913-1193 limits assumed): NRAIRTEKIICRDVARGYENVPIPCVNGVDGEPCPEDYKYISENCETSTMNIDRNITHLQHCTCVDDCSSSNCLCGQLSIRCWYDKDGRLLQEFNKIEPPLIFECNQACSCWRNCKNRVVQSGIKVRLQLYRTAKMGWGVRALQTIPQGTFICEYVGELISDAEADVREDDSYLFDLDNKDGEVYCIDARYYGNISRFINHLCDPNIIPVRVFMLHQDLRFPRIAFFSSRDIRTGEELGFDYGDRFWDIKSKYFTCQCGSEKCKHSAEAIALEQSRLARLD
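AlphaScreen detection with an anti-monomethyl H3K9 antibody quantified product after a 2 h room-temperature reaction containing 500 nM biotinylated H3K9 peptide, 20 µM SAM and 20 nM enzyme, which had been preincubated 15 min with compound.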
An asterisk follows results filed as active; ? = inconclusive; . = no result given; ! = not confirmed by another sample; [ ] = dose if it differs, or a comment. Unless noted, calls come from the whole dose curve; as a rule, active = well fitted curve in the direction sought with a large enough effect; inconclusive = small, poorly fitted or top-dose-only effect, or another doubt; inactive = no such curve, though single readings can be large; an effect the other way counts as inactive or inconclusive. Unless noted, % is set by controls: 0 for no effect and ±100 for the full control effect.

SMILES	FBPA coupling cs	Tau fibril FP	Tau fluor counter	Sfp PPTase inh	Tau ThT inhib	G9a inh
COC(=O)c1c(-c2cccs2)csc1NC(=O)COc1ccc(C)cc1	.	-4%	-27%	.	?	?
COc1cc(NC(=O)CC2C(=O)N(c3cccc(C)c3)C(=O)N2Cc2ccc(F)cc2)cc(OC)c1 (centres undefined)	.	-14%	?	.	0%	-6%[59 µM]
N#CC1=C(N)Nc2ncnn2C1c1ccc(F)cc1 (centres undefined)	-3	-5%	-3%	5%	-12%	40µM*
CSc1nc(NCCOCCO)c2sc3nc(-c4ccco4)c4c(c3c2n1)CCC4	2	-8%	-8%	35µM*	?	16µM*
O=c1c2ccccc2nnn1CSc1ccccc1F	-1	0%	-3%	-1%	1%	2%[59 µM]
CCCC(=O)Nc1nc(-c2ccc3c(c2)CCN3S(C)(=O)=O)cs1	-2	6%	-14%	-14%	-14%	11%[59 µM]
O=C(COc1ccc([N+](=O)[O-])cc1)Nc1ccccc1N1CCCC1	-1	6%	-23%	11%	-15%	6%
CCOc1ccc(-c2nnc(SCC(=O)Nc3cccc(C#N)c3)o2)cc1	.	-9%	-26%	.	-14%	-37%[59 µM]
COc1ccc(CNCC(C)NCc2ccc(OC)c(OC)c2)cc1OC (centres undefined)	3	.	.	-7%	.	-13%
CC1(C)OC(=O)C(=Cc2ccc(-c3ccc(S(N)(=O)=O)cc3)o2)C(=O)O1	2	7%	2%	56µM*	-11%	35µM*
COc1cc([N+](=O)[O-])ccc1N=Nc1c(N)[nH]n(-c2ccccc2)c1=O	-6	2%	?	12%	?	50µM*
Oc1c(Br)cc(/C=N/n2c(-c3ccccc3)n[nH]c2=S)c(Br)c1O	2	.	.	-16%	.	1.8µM*
CCOC(=O)c1c(NC(=O)c2cc(=O)c3c(C)cc(C)cc3o2)sc(C(C)=O)c1C	.	-2%	-9%	.	-5%	-1%[59 µM]
Cn1ccc2cc(-c3ccc4ncnc(NCc5ccc6c(c5)OCO6)c4c3)ccc21	.	.	.	.	.	7%[12.7 µM]
COc1cccc(/C=N/n2c(-c3cc(C)[nH]n3)n[nH]c2=S)c1	1	3%	-14%	?	-14%	2.5µM*
CN1CCN(c2ccnc(-c3ccccc3C(F)(F)F)n2)CC1	0	3%	3%	-20%	2%	.
Nn1c(SCC(=O)Nc2ccc3c(c2)OCO3)nnc1-c1ccccc1	2	6%	-14%	-5%	?	-2%
CCOc1ccc(C(=S)N2CCCC2)cc1OC	3	2%	0%	14%	-2%	8%[59 µM]
Cn1c(=O)[nH]c2cc(Cl)cnc21	-2	-2%	-6%	11%	-10%	3%
COC(=O)CSc1nc2nc(C)c(Br)cc2[nH]1	-8	0%	-11%	-16%	-14%	7.9µM*
Cn1c(=O)c2ncn(CC(=O)NC3CCCCCC3)c2n(C)c1=O	1	5%	1%	10%	-7%	14µM*
CC[C@H](C)[C@H](NC(=O)OCc1ccccc1)C(=O)OCC(=O)Nc1ccc(N2CCOCC2)cc1	.	.	.	.	.	-23%[2.33 µM]
Cc1ccccc1NC(=O)C1c2cccc[n+]2CC(=O)N1Cc1ccc2c(c1)OCO2 (centres undefined)	2	-2%	-6%	-12%	-15%	11µM*
CC(=O)Oc1ccc(C(=O)Nc2cccc3c2CCCC3)cc1	-4	.	.	3%	.	19%
N#C/C(=C\c1ccco1)c1nc2ccccc2s1	1	-9%	-27%	5%	?	8.9µM*
SMILES	FBPA coupling cs	Tau fibril FP	Tau fluor counter	Sfp PPTase inh	Tau ThT inhib	G9a inh
COC(=O)c1sccc1S(=O)(=O)N(CC(=O)Nc1cccc(C)c1C)c1ccc(C)c(C)c1	.	4%	-12%	.	1%	4%[59 µM]
CCN(CC)C(=O)c1[nH]cnc1C(=O)NCC(=O)OCc1ccccc1	0	.	.	5%	.	79µM*
NC(=O)C[C@@H]1N[C@]2(C(=O)Nc3ccccc32)[C@@H]2C(=O)N(c3cc(C(F)(F)F)ccc3Cl)C(=O)[C@H]12	-1	-3%	-8%	14%	-9%	50µM*
COc1cc(/C=N/NC(=S)NCCN2CCOCC2)cc(OC)c1O	-6	0%	14%	22µM*	15%	?
CC(C)CCN(Cc1ccco1)C(=O)Cn1ncc2c([nH]c3ccccc32)c1=O	.	-2%	-4%	.	-1%	-28%[59 µM]
COC(=O)c1sccc1NC(=S)Nc1ccc(F)cc1F	0	9%	6%	-12%	0%	?
CC(OC(=O)c1cccc(-n2cnnn2)c1)C(=O)Nc1ccc(N(C)C)cc1 (centres undefined)	.	.	.	.	.	7.1µM*
Cc1cc(=O)oc(C)c1C(=O)Nc1ccc(N(C)C)cc1	0	4%	0%	6%	-2%	?
COc1ccc2[nH]c(C)c(CN3CCCCC3)c(=O)c2c1	1	5%	2%	15%	-2%	0%[12.7 µM]
CCOC(=O)c1[nH]c(C)c(C(=O)N(CC)CC)c1C	1	1%	-10%	11%	-8%	79µM*
CN(C(=O)c1cnc(N2CCN(c3ncccn3)CC2)c2ccccc12)c1ccc(Cl)cc1	-19	6%	-6%	56µM*	-13%	11%[59 µM]
Cc1ccc(N2C(=O)[C@@H]3C(c4cccnc4)=NO[C@@H]3C2=O)cc1	2	10%	-8%	50µM*	-15%	-15%[12.7 µM]
CCOC(=O)c1c(N)sc2c1CCC(C)C2 (centres undefined)	0	-14%	?	50µM*	?	?
Cc1cc(C(=O)O)ccc1-c1ccc(/C=C2\NC(=O)N(Cc3ccc(F)cc3)C2=O)o1	4	9%	-1%	?	.	28µM*
COc1ccc(C2=NOC3(CC(=O)N(c4ccc5ccccc5c4)C3=O)C2)c(OC)c1 (centres undefined)	0	2%	-12%	3%	-22%	?
Cc1cc2c(cc1C)NC(CC(=O)Nc1cccc(Cl)c1)C(=O)N2 (centres undefined)	.	10%	25µM*[quencher]	.	?	?
CCOc1ccc(NC(=O)Cn2c(=O)n(CC3CCC(C(=O)NCCc4ccccc4)CC3)c(=O)c3ccccc32)cc1 (centres undefined)	.	3%	-8%	.	-15%	5%[59 µM]
N=C(N)SCc1nc2ccccc2c(=O)n1-c1ccccc1	-14	-1%	-3%	50µM*	?	45µM*
COC1(OC)N=C(N)C2(C#N)C(c3ccc(C)cc3)C12C#N (centres undefined)	0	-6%	-9%	13%	-13%	?
